Common to all, as to settings: treatment time: 24 h
Experiment [1] concerns A549-ACTB-RAB5A. Kind of experiment: lowest phenotypically active concentration; higher = less potent. An outline of the steps:
(§1)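 The reporter lines, fifteen in total and built by gene editing in A549, HepG2 and WPMY1 cells, used BFP for segmentation alongside GFP and RFP/FusionRed markers. Each was treated at 0.3, 1, 3 or 9 µM for 24 h in four wells and then imaged live, with live-cell features normalised to solvent control wells. Deviation meant ≥3 of 4 wells beyond the 95th percentile of control Euclidean distances; reproducibility meant a median replicate Pearson correlation above the 95th percentile of non-replicates. Only conditions meeting both were scored as phenotypically active.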

Experiment [2] has as its system A549-GM130-SQSTM1. Described as above. An outline of the steps: as §1
Experiment [3] relates to A549-TUBA1B-RELA. Described as above. In short, it runs like this: as §1
Experiment [4] relates to HepG2-ACTB-RAB5A. The experiment is described as above. An outline of the steps: as §1
Experiment [5] deals with A549-ACTB-RAB5A. Kind of experiment: phenotypically active (imaging signature differs from DMSO and reproducible) at any of 0.3-9 uM (binary (1 = active, 0 = inactive)); higher = active. An outline of the steps:
as §1

For the next experiment, the system named is A549-CANX-COX4. The experiment is described as above. An outline of the steps:
as §1

Experiment [6] has as its system A549-GM130-SQSTM1. Described as above. In short, it runs like this: as §1
The subject of the next experiment is A549-TP53BP1-CLTA. Described as above. An outline of the steps:
as §1

Experiment [7] relates to A549-TUBA1B-RELA. Described as above. An outline of the steps:
as §1

Experiment [8] concerns HepG2-ACTB-RAB5A. The description is as above. An outline of the steps: as §1
The next experiment deals with HepG2-CANX-COX4. Described as above. In short, it runs like this: as §1
A further experiment has as its system HepG2-GM130-SQSTM1. The description is as above. An outline of the steps: as §1
The next experiment deals with HepG2-TP53BP1-CLTA. Described as above. An outline of the steps:
as §1

A further experiment relates to HepG2-TUBA1B-RELA. The description is as above. An outline of the steps: as §1
In another experiment the test system is WPMY1-ACTB-RAB5A. The description is as above. In short, it runs like this:
as §1

In a further experiment the test system is WPMY1-CANX-COX4. Described as above. In short, it runs like this:
as §1

Experiment [9] concerns WPMY1-GM130-SQSTM1. The experiment is described as above. An outline of the steps:
as §1

The next experiment deals with WPMY1-TP53BP1-CLTA. Described as above. In short, it runs like this:
as §1

A further experiment has as its system WPMY1-TUBA1B-RELA. The description is as above. In short, it runs like this:
as §1

Experiment [10] relates to WPMY1-GM130-SQSTM1. Kind of experiment: lowest phenotypically active concentration; higher = less potent. In short, it runs like this: as §1

The values that follow come from the supplement of paper PMC7411054.

Where a name gives a salt, the structure may show the parent alone.

As to `N#C/C(=C/c1ccc(-c2cc(Cl)ccc2Cl)o1)C(=O)Nc1cccc2ncccc12`, the “lowest phenotypically active concentration” value was 3 µM in the experiment on A549-ACTB-RAB5A [1], 9 µM with A549-GM130-SQSTM1 [2], not above 0.3 µM in the experiment on A549-TUBA1B-RELA [3] and 3 µM in the experiment on HepG2-ACTB-RAB5A [4]. Besides, the phenotypically active in the experiment with A549-ACTB-RAB5A [5] is 1 (active); in the experiment with A549-CANX-COX4, 0 (inactive); in the experiment with A549-GM130-SQSTM1 [6] it was 1 (active); in the experiment with A549-TP53BP1-CLTA, 0 (inactive); in the experiment with A549-TUBA1B-RELA [7] it was 1 (active); in the experiment with HepG2-ACTB-RAB5A [8] it was 1 (active). Further, the phenotypically active is 0 (inactive) with HepG2-CANX-COX4; 0 (inactive) with HepG2-GM130-SQSTM1; 0 (inactive) in the experiment on HepG2-TP53BP1-CLTA; 0 (inactive) in the experiment on HepG2-TUBA1B-RELA; 0 (inactive) in the experiment with WPMY1-ACTB-RAB5A; 1 (active) in the experiment on WPMY1-CANX-COX4. Moreover, the phenotypically active in the experiment with WPMY1-GM130-SQSTM1 [9], in the experiment on WPMY1-TP53BP1-CLTA and in the experiment with WPMY1-TUBA1B-RELA was 0 (inactive) each time.

For `CC(CN(C)C)CN1c2ccccc2CCc2ccccc21` (stereo unspecified) [trimipramine], the “lowest phenotypically active concentration” value with A549-ACTB-RAB5A [1], in the experiment on A549-GM130-SQSTM1 [2], with A549-TUBA1B-RELA [3], in the experiment on HepG2-ACTB-RAB5A [4] and with WPMY1-GM130-SQSTM1 [10] was 9 µM each time. The phenotypically active in the experiment on A549-ACTB-RAB5A [5] is 1 (active); in the experiment with A549-CANX-COX4, 0 (inactive); in the experiment on A549-GM130-SQSTM1 [6], 1 (active); with A549-TP53BP1-CLTA, 0 (inactive); in the experiment on A549-TUBA1B-RELA [7] it was 1 (active); with HepG2-ACTB-RAB5A [8] it was 1 (active). The phenotypically active in the experiment on HepG2-CANX-COX4 was 0 (inactive); in the experiment on HepG2-GM130-SQSTM1 it was 0 (inactive); in the experiment on HepG2-TP53BP1-CLTA, 0 (inactive); in the experiment on HepG2-TUBA1B-RELA, 1 (active); with WPMY1-ACTB-RAB5A it was 1 (active); with WPMY1-CANX-COX4, 1 (active). Also, the phenotypically active in the experiment on WPMY1-GM130-SQSTM1 [9] is 1 (active); with WPMY1-TP53BP1-CLTA, 0 (inactive); in the experiment with WPMY1-TUBA1B-RELA, 0 (inactive).

As to `O=c1cc(N2CCOCC2)oc2c(-c3cccc4c3sc3ccccc34)cccc12`, the “lowest phenotypically active concentration” value with A549-ACTB-RAB5A [1] was found to be 1 µM; with A549-GM130-SQSTM1 [2], 1 µM; in the experiment on A549-TUBA1B-RELA [3] it was 3 µM; in the experiment on HepG2-ACTB-RAB5A [4], 1 µM; with WPMY1-GM130-SQSTM1 [10], 3 µM. In addition, the phenotypically active with A549-ACTB-RAB5A [5] is 1 (active); with A549-CANX-COX4, 0 (inactive); in the experiment with A549-GM130-SQSTM1 [6], 1 (active); in the experiment with A549-TP53BP1-CLTA, 0 (inactive); in the experiment with A549-TUBA1B-RELA [7], 1 (active); in the experiment on HepG2-ACTB-RAB5A [8] it was 1 (active). The phenotypically active with HepG2-CANX-COX4, in the experiment with HepG2-GM130-SQSTM1, in the experiment with HepG2-TP53BP1-CLTA, in the experiment with HepG2-TUBA1B-RELA, in the experiment with WPMY1-ACTB-RAB5A and in the experiment on WPMY1-CANX-COX4 was 1 (active) each time. Also, the phenotypically active in the experiment with WPMY1-GM130-SQSTM1 [9], with WPMY1-TP53BP1-CLTA and with WPMY1-TUBA1B-RELA was 1 (active) in each case.

For the compound `CCCCCCCCCCCCC/C=C/[C@@H](O)[C@H](CO)N(C)C` [N,N-Dimethylsphingosine], the “lowest phenotypically active concentration” value with A549-ACTB-RAB5A [1] is 3 µM; in the experiment on A549-GM130-SQSTM1 [2], 1 µM; in the experiment with A549-TUBA1B-RELA [3], 3 µM; in the experiment on HepG2-ACTB-RAB5A [4] it was 3 µM; in the experiment with WPMY1-GM130-SQSTM1 [10], 3 µM. The phenotypically active with A549-ACTB-RAB5A [5] is 1 (active); in the experiment with A549-CANX-COX4, 0 (inactive); in the experiment with A549-GM130-SQSTM1 [6], 1 (active); with A549-TP53BP1-CLTA, 0 (inactive); in the experiment on A549-TUBA1B-RELA [7] it was 1 (active); in the experiment on HepG2-ACTB-RAB5A [8] it was 1 (active). Also, the phenotypically active in the experiment with HepG2-CANX-COX4, in the experiment on HepG2-GM130-SQSTM1, in the experiment with HepG2-TP53BP1-CLTA, in the experiment with HepG2-TUBA1B-RELA, in the experiment with WPMY1-ACTB-RAB5A and in the experiment with WPMY1-CANX-COX4 was 1 (active) each time. In addition, the phenotypically active with WPMY1-GM130-SQSTM1 [9], in the experiment with WPMY1-TP53BP1-CLTA and with WPMY1-TUBA1B-RELA was 1 (active) throughout.

Consider `COCCCC/C(=N/OCCN)c1ccc(C(F)(F)F)cc1` [fluvoxamine], for which the “lowest phenotypically active concentration” value in the experiment with A549-ACTB-RAB5A [1], in the experiment with A549-GM130-SQSTM1 [2] and in the experiment on A549-TUBA1B-RELA [3] was 9 µM throughout. For the same compound, the phenotypically active with A549-ACTB-RAB5A [5] is 1 (active); in the experiment with A549-CANX-COX4, 0 (inactive); with A549-GM130-SQSTM1 [6], 1 (active); in the experiment on A549-TP53BP1-CLTA, 0 (inactive); in the experiment on A549-TUBA1B-RELA [7], 1 (active); in the experiment with HepG2-ACTB-RAB5A [8] it was 0 (inactive). For the same compound, the phenotypically active was 0 (inactive) in the experiment with HepG2-CANX-COX4; 0 (inactive) in the experiment on HepG2-GM130-SQSTM1; 1 (active) in the experiment on HepG2-TP53BP1-CLTA; 1 (active) in the experiment on HepG2-TUBA1B-RELA; 1 (active) in the experiment with WPMY1-ACTB-RAB5A; 0 (inactive) in the experiment with WPMY1-CANX-COX4. The phenotypically active with WPMY1-GM130-SQSTM1 [9], with WPMY1-TP53BP1-CLTA and with WPMY1-TUBA1B-RELA was 0 (inactive) throughout.

For the compound `Cc1cc(CS(=O)(=O)c2ccccc2)cc(OCc2ccc(CN3CCC[C@@H]3CO)cc2)c1` [PF 543 hydrochloride], the “lowest phenotypically active concentration” value with A549-ACTB-RAB5A [1], with A549-GM130-SQSTM1 [2], in the experiment on A549-TUBA1B-RELA [3] and with HepG2-ACTB-RAB5A [4] was 9 µM in each case. In addition, the phenotypically active with A549-ACTB-RAB5A [5] was 1 (active); in the experiment with A549-CANX-COX4, 0 (inactive); in the experiment with A549-GM130-SQSTM1 [6], 1 (active); with A549-TP53BP1-CLTA it was 0 (inactive); in the experiment with A549-TUBA1B-RELA [7] it was 1 (active); in the experiment with HepG2-ACTB-RAB5A [8], 1 (active). The phenotypically active in the experiment on HepG2-CANX-COX4 is 0 (inactive); in the experiment on HepG2-GM130-SQSTM1 it was 1 (active); in the experiment with HepG2-TP53BP1-CLTA, 1 (active); with HepG2-TUBA1B-RELA it was 0 (inactive); in the experiment on WPMY1-ACTB-RAB5A, 1 (active); with WPMY1-CANX-COX4, 0 (inactive). Further, the phenotypically active in the experiment on WPMY1-GM130-SQSTM1 [9], in the experiment with WPMY1-TP53BP1-CLTA and with WPMY1-TUBA1B-RELA was 0 (inactive) in each case.
